Activity calls are given as the source filed them. The calls were made as follows: active = hit-call score of the fitted dose curve at least 0.9, where 1 is the maximum; inactive = score below 0.9.
Key:
[1] = target: Transcription factor E2F1 (Homo sapiens) (UniProt Q01094); assay: ATG_E2F_CIS: Attagene CIS-FACTORIAL HepG2 Assay for human E2F Transcription Factor 1 (AID 2282935); details: HepG2 Attagene cis-reporter, E2F reporter RNA transcripts; actives raise or lower the signal
How it was run: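 In this cis-factorial format, endogenous factor activity drives transfected reporters in HepG2; transcripts collected at 24 h are quantified by fluorescence after RT-PCR and capillary separation.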

[2] = ATG_E_Box_CIS: Attagene CIS-FACTORIAL HepG2 Assay for human Enhancer Box (E-box) (AID 2282936); details: HepG2 E-box cis-reporter transcription, actives raise or lower the signal
How it was run: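 Measured 24 h post-dosing in HepG2 cells transfected with multiple cis-regulated reporter units, signal being reporter mRNA induction detected by fluorescent RT-PCR with capillary electrophoresis; gain or loss fitted against DMSO.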

[3] = ATG_M_61_CIS: Attagene CIS-FACTORIAL HepG2 Assay for M61 Transcription Factor (Internal Marker) (AID 2282937); details: HepG2 Attagene CIS-FACTORIAL M61 internal marker reporter; actives raise or lower the signal
How it was run: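 Using transiently transfected HepG2 liver cells, reporter transcript levels were assessed 24 h post-dosing by RT-PCR and capillary electrophoresis. Changes in either direction were fitted relative to DMSO controls.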

[4] = ATG_M_19_CIS: Attagene CIS-FACTORIAL HepG2 Assay for M19 Transcription Factor (Internal Marker) (AID 2282939); details: HepG2 Attagene CIS-FACTORIAL M19 internal marker reporter; actives raise or lower the signal
How it was run: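 HepG2 cells transiently transfected with cis-regulated multiple reporter transcription units were dosed for 24 h; reporter mRNA was quantified by RT-PCR, 6-FAM primer-extension labelling, HpaI digestion and capillary electrophoresis, with bidirectional fitting against DMSO baseline.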

[5] = ATG_ERE_CIS: Attagene CIS-FACTORIAL HepG2 Assay for Estrogen Response Element (ERE) (AID 2282940); details: HepG2 ERE cis-reporter, Attagene RNA transcript; actives raise or lower the signal
How it was run: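 HepG2 cells transiently transfected with cis-promoter-driven multiplexed reporter transcription units report endogenous TF activity. After 24 h compound exposure, reporter mRNA is quantified by RT-PCR with capillary electrophoresis fluorescence; bidirectional fitting versus DMSO baseline.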

[6] = ATG_Ets_CIS: Attagene CIS-FACTORIAL HepG2 Assay for human Erythroblast Transformation Specific (ETS) (AID 2282941); details: HepG2 ETS cis-reporter transcription, actives raise or lower the signal
How it was run: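 RT-PCR/capillary electrophoresis fluorescence read-out of reporter mRNA; HepG2 transient multi-reporter transfection; 24 h compound exposure; gain or loss of signal fitted bidirectionally relative to DMSO.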

[7] = target: Hepatocyte nuclear factor 3-beta (Homo sapiens) (UniProt Q9Y261); assay: ATG_FoxA2_CIS: Attagene CIS-FACTORIAL HepG2 Assay for human Forkhead box A2 (FOXA2) (AID 2282942); details: HepG2 cis-reporter transcription factor activity, 24 h; actives raise or lower the signal
How it was run: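 Fluorescence signal of reporter cDNA fragments, separated by capillary electrophoresis, reflects endogenous transcription factor activity in transfected HepG2 after 24 h. Both increases and decreases fitted against DMSO.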

[8] = ATG_FoxO_CIS: Attagene CIS-FACTORIAL HepG2 Assay for human Forkhead box O (FoxO) (AID 2282943); details: HepG2 Attagene cis-reporter, FoxO element, mRNA; actives raise or lower the signal
How it was run: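 HepG2 cells transiently transfected with cis-promoter-driven multiple reporter transcription units; 24 h after chemical dosing, reporter mRNA quantified by RT-PCR, fluorescent primer extension, HpaI digestion and capillary electrophoresis. Bidirectional fitting versus DMSO baseline.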

[9] = ATG_GATA_CIS: Attagene CIS-FACTORIAL HepG2 Assay for human GATA Binding Protein (AID 2282944); details: HepG2 GATA cis-element reporter, Attagene multiplex mRNA; actives raise or lower the signal
How it was run: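 HepG2 cells transiently transfected with multiplexed cis-element reporter units reflecting endogenous transcription factor activity; reporter mRNA measured after 24 h dosing by RT-PCR, 6-FAM labeling, HpaI digestion and capillary electrophoresis. Bidirectional fitting versus DMSO baseline.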

[10] = ATG_EGR_CIS: Attagene CIS-FACTORIAL HepG2 Assay for human Early Growth Response 1 (EGR1) (AID 2282938); details: HepG2 Attagene CIS-FACTORIAL EGR reporter mRNA; actives raise or lower the signal
How it was run: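 Fluorescent capillary-electrophoresis signal of reporter cDNA fragments serves as read-out. HepG2 cells bear transiently transfected cis-promoter reporter units and are exposed 24 h; gain- or loss-of-signal is fitted against DMSO.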

Measured: AC50

Sequence of Hepatocyte nuclear factor 3-beta (Homo sapiens) (Q9Y261 whole entry, looked up, the tested form may be a part): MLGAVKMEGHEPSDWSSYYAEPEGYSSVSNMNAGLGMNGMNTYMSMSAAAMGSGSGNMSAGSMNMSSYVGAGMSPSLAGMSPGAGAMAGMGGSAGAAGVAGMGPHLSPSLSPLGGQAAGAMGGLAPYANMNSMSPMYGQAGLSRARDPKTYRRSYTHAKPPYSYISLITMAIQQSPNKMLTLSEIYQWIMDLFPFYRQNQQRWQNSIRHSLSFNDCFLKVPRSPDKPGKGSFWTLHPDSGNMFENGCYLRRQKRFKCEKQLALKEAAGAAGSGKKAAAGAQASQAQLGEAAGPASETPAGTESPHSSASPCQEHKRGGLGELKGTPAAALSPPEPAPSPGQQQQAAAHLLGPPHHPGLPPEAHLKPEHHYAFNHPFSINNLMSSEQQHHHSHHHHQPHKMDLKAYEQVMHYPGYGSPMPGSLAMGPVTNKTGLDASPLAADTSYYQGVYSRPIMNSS
Sequence of Transcription factor E2F1 (Homo sapiens) (Q01094 whole entry, looked up): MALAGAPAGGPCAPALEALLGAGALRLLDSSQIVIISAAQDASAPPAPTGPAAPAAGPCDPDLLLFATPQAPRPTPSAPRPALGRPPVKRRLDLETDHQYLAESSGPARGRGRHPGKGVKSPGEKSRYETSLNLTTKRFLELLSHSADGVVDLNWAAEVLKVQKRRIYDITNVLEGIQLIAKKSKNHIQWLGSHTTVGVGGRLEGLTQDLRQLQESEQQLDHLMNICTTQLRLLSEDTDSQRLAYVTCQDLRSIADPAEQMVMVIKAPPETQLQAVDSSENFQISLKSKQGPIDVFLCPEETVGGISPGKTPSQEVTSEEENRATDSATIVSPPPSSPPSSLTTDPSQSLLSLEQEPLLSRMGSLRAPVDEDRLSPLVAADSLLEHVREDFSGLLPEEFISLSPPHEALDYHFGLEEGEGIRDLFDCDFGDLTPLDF

CCCC(C)C(=O)OCC (stereo unspecified)
not listed: [10]
inactive: all other assays above

C/C=C/C=C/CCCCCCCO
active: [10] 100 µM
not listed: [3] | [6]
inactive: all other assays above

[Cl][Eu]([Cl])[Cl]
active: [5] 51.6 µM
not listed: [3] | [6]
inactive: all other assays above

CCCCOC(=O)C(C)CC (stereo unspecified)
not listed: [3]
inactive: all other assays above

O=C(O)c1ccc2c(c1)C(=O)OC2=O
not listed: [3] | [6]
inactive: all other assays above

CC(=O)c1ccc(S(=O)(=O)NC(=O)NC2CCCCC2)cc1
not listed: [10]
inactive: all other assays above

CC(=O)C(C)C
not listed: [3]
inactive: all other assays above

CC(C)(C)C1CCC(=O)CC1
not listed: [3]
inactive: all other assays above

CCCCOCCOC(=O)COc1ccc(Cl)cc1Cl
not listed: [3]
inactive: all other assays above

CC(=O)OC1CCCCC1
not listed: [2] | [5]
inactive: all other assays above

CCCCC(C=O)CC (stereo unspecified)
not listed: [2] | [5]
inactive: all other assays above

COC(Cc1ccccc1)OC
not listed: [2]
inactive: all other assays above

CCCC1CCCC(=O)O1 (stereo unspecified)
active: [5] 21.3 µM
not listed: [2]
inactive: all other assays above

CC(C)(CO)C(O)C(=O)NCCCO (stereo unspecified)
not listed: [2] | [6]
inactive: all other assays above

CC/C=C\C/C=C\C/C=C\CCCCCCCC(=O)OC
active: [5] 38.9 µM | [8] 158 µM
not listed: [2] | [10]
inactive: all other assays above

O=C(O)C1CCC(C(=O)O)CC1 (stereo unspecified)
not listed: [2]
inactive: all other assays above

CC(=O)c1ccccc1O
not listed: [2] | [5]
inactive: all other assays above

C=C[C@@]1(C)CC(=O)[C@]2(O)[C@@]3(C)[C@@H](O)CCC(C)(C)[C@@H]3[C@H](O)[C@H](OC(C)=O)[C@@]2(C)O1
not listed: [2] | [5]
inactive: all other assays above

CC1CCC(C(C)(C)S)C(=O)C1 (stereo unspecified)
not listed: [2]
inactive: all other assays above

CCCCCCCCCCCCCCCCCCOS(=O)(=O)O
active: [4] 52.5 µM | [5] 26.8 µM | [7] 56.7 µM
not listed: [3] | [10]
inactive: all other assays above

CCCCCCOc1ccc(N)cc1
not listed: [3] | [5]
inactive: all other assays above

O=C(Cl)c1c(Cl)c(Cl)c(C(=O)Cl)c(Cl)c1Cl
not listed: [2]
inactive: all other assays above

CCCCCCCCCCCCCC(=O)OC(C)C
not listed: [3] | [10]
inactive: all other assays above

CC(=O)CC(=O)Nc1ccccc1C
not listed: [2] | [6]
inactive: all other assays above

Cc1ccc([N+](=O)[O-])cc1N
not listed: [1]
inactive: all other assays above

COc1ccc(C(=O)c2ccccc2)c(O)c1
active: [10] 85.1 µM | [5] 5.69 µM
not listed: [2]
inactive: all other assays above

CC(C)=CCCC(C)=CC#N
active: [5] 172 µM
not listed: [2] | [10]
inactive: all other assays above

CCOC(=O)/C=C\C(=O)OCC
not listed: [2] | [3]
inactive: all other assays above

C=C(C)C1CC=C(C)CC1 (stereo unspecified)
not listed: [2]
inactive: all other assays above

CCc1cccc(CC)c1
not listed: [2]
inactive: all other assays above

C=CC(C)(O)CC/C=C(\C)CC (stereo unspecified)
not listed: [2]
inactive: all other assays above

CC(C)=CCl
not listed: [2] | [6] | [10]
inactive: all other assays above

O=C(O)/C=C/c1ccccc1
active: [5] 42.5 µM
not listed: [2]
inactive: all other assays above

Cc1ccc2c(c1)CCCN2
not listed: [2]
inactive: all other assays above

CCC(C)C(=O)OC (stereo unspecified)
not listed: [1]
inactive: all other assays above

COC(=O)c1ccc(C(=O)OC)c(C(=O)OC)c1
not listed: [2] | [6]
inactive: all other assays above

Fc1ccc(Br)cc1
active: [5] 21.1 µM
not listed: [2]
inactive: all other assays above

C=CC(=O)OCCCCCCCC(C)C
active: [5] 100 µM
not listed: [2] | [3] | [6]
inactive: all other assays above

CC(C)OC(=O)c1ccccc1
not listed: [2] | [3]
inactive: all other assays above

COC(=O)C=Cc1ccccc1
not listed: [3] | [5] | [10]
inactive: all other assays above

CC=CC(=O)OCC(C)C
not listed: [2] | [3] | [6]
inactive: all other assays above

Clc1cccnc1
not listed: [3] | [10]
inactive: all other assays above

C=C(C)OC(C)=O
not listed: [2]
inactive: all other assays above

O=c1c(O)c(-c2ccc(O)cc2O)oc2cc(O)cc(O)c12
active: [5] 0.65 µM
not listed: [3] | [10]
inactive: all other assays above

CN1CCN(C)CC1
not listed: [2] | [3] | [6]
inactive: all other assays above

c1ccc(Nc2cccc3ccccc23)cc1
active: [1] 33.4 µM | [10] 46.8 µM | [4] 47.9 µM | [5] 2.06 µM | [6] 33.4 µM | [8] 53.2 µM
inactive: [3] | [7] | [9]

O=C(OCc1ccccc1)c1ccc(O)cc1
active: [10] 93.4 µM | [5] 8.77 µM
not listed: [1] | [2]
inactive: all other assays above

CC(C)C(=O)OCCc1ccccc1
not listed: [1] | [5]
inactive: all other assays above

C=CCOC(=O)c1ccc(C(=O)OCC=C)c(C(=O)OCC=C)c1
active: [2] 140 µM | [5] 22.8 µM
not listed: [1]
inactive: all other assays above

C=CC(=O)OCCCCCCOC(=O)C=C
active: [2] 100 µM
not listed: [1] | [3] | [10]
inactive: all other assays above

CCCCCC(=O)OCC
not listed: [1]
inactive: all other assays above

COC(OC)(C(=O)c1ccccc1)c1ccccc1
active: [10] 35.1 µM | [5] 2.01 µM
not listed: [1]
inactive: all other assays above

CC1=C(O)C(=O)C(C)O1 (stereo unspecified)
not listed: [1] | [3]
inactive: all other assays above

O=C1c2ccccc2C(=O)c2cc(S(=O)(=O)O)ccc21
not listed: [1]
inactive: all other assays above

C=C(C)C1CC=C(C)C(OC(C)=O)C1 (stereo unspecified)
not listed: [1] | [2]
inactive: all other assays above

CC(C)c1cccc(C(C)C)c1N
not listed: [1] | [2] | [5]
inactive: all other assays above

c1ccc2c(c1)[nH]c1ccccc12
not listed: [1]
inactive: all other assays above

CCCCC(CC)COC(=O)/C=C/c1ccc(OC)cc1 (stereo unspecified)
not listed: [1] | [2] | [5]
inactive: all other assays above

C=CC(=O)O[C@H]1C[C@@H]2CC[C@@]1(C)C2(C)C
active: [10] 100 µM | [4] 157 µM
inactive: [6] | [7] | [8] | [9]

CC(CC(C)C)=NO
not listed: [1] | [5] | [10]
inactive: all other assays above

— PubChem BioAssay (EPA / NIEHS)
